Reference: the supplement of paper PMC9433436
± gives the standard deviation of the averaged measurements. The full ranking holds about 4,100 sequences; the median of “relative kcat/Km (krel) vs genomic leader AAAGAU” is about 1.7, and the highest 2% start at about 6.5. The sample as a whole holds a higher share of the highest values than the screen did.

Target: T1, E. coli RNase P holoenzyme (M1 P RNA + rnpA protein) (UniProt P0A7Y8)
T1 sequence: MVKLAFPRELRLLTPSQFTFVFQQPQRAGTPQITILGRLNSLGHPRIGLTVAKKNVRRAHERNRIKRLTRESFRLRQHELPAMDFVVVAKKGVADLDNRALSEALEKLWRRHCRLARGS
Assay: relative kcat/Km (krel) vs genomic leader AAAGAU (relative (reference leader = 1)); higher = faster RNase P cleavage
Description: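 HTS-Kin: a pool of ptRNA-Met (21C construct) with all 4096 combinations of 5' leader nucleotides N(-6) to N(-1) was processed in vitro by E. coli RNase P (P RNA + rnpA/C5 protein) under multiple-turnover conditions at 37 C, pH 8, 17.5 mM MgCl2. Residual substrate was Illumina-sequenced at several fractions reacted, and relative kcat/Km (krel) was computed by internal competition kinetics, calibrated to the genomic leader (AAAGAU = 1). The listed hexamer is the varied N(-6)..N(-1) leader (DNA letters), and it sits between a fixed 5' stem-loop flank (GCAUGCACGAAAGUGCGUGCUAUGAA) and the mature tRNA-Met starting GGCUACGUAGCUCAGUUGG. Two technical replicates are averaged.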

[1] = fraction of substrate reacted: ~9-10% (9.79% repeat 1, 9.1% repeat 2)
[2] = fraction of substrate reacted: ~13-16% (15.68% repeat 1, 13.17% repeat 2)
[3] = fraction of substrate reacted: ~26-29% (28.66% repeat 1, 26.4% repeat 2)

Sequence	relative kcat/Km [1]	relative kcat/Km [2]	relative kcat/Km [3]
GTCTGC	3.58 ± 1.3	4.94 ± 1.2	7.11 ± 3.3
GTCGCA	4.66 ± 1.2	5.5 ± 1.6	7.77 ± 3.1
TTCACG	2.05 ± 1.9	2.41 ± 0.2	4.56 ± 1.4
CGCGTA	2.07 ± 0.78	1.48 ± 0.56	2.18 ± 0.99
GACTAA	4.15 ± 1.9	5.64 ± 1.3	8.21 ± 3.3
TTTTCC	2.77 ± 1.4	2.75 ± 0.3	3.22 ± 0.98
AACCGC	3.24 ± 0.86	3.02 ± 0.23	4.02 ± 0.71
GGTCTT	–	1.32 ± 0.41	1.72 ± 0.37
CTCGAT	1.97 ± 0.027	2.48 ± 1.3	4.24 ± 2.1
CTGCCA	1.58 ± 1	0.692 ± 0.67	1.19 ± 0.3
TGGGAA	–	1.31 ± 0.98	1.24 ± 0.69
CTCAAG	2.69 ± 2	2.93 ± 1.3	4.67 ± 1.1
ATTTGC	3.17 ± 0.9	3.69 ± 0.87	5.35 ± 1.6
CGGAGG	0.395 ± 0.29	–	–
GTCGAA	4.23 ± 1.8	5.6 ± 0.65	8.71 ± 2.8
CCGCGC	2.23 ± 0.85	1.53 ± 0.98	1.76 ± 0.15
TCCATC	3.7 ± 1.8	3.95 ± 0.47	6.33 ± 2.3
GTCCGG	–	–	1.17 ± 0.26
TGAACT	1.41 ± 0.67	1.85 ± 0.71	2.58 ± 0.76
TTAGGG	0.357 ± 0.048	1.11 ± 0.86	2.15 ± 2.1
TCATAA	3.15 ± 1.2	4.17 ± 0.67	5.77 ± 2.2
GCTGAT	1.1 ± 0.57	1.1 ± 0.49	0.636 ± 0.14
CAGTGA	1.48 ± 0.7	2.14 ± 0.58	3.05 ± 0.86
GACTCC	3.31 ± 0.62	4.26 ± 0.76	5.61 ± 2
TCCCGA	3.95 ± 1.4	4.81 ± 0.41	7.64 ± 2.3

Sequence	relative kcat/Km [1]	relative kcat/Km [2]	relative kcat/Km [3]
GGCATC	1.73 ± 0.36	2.09 ± 0.48	2.42 ± 0.71
TATCGA	3.95 ± 1.2	4.7 ± 0.84	6.39 ± 2.6
CGTCAA	1.61 ± 0.25	3.42 ± 0.92	5.08 ± 1.4
GTCCAC	5.04 ± 1.9	6.06 ± 1.1	8.78 ± 3.9
GATTGG	–	–	0.409 ± 0.2
AGGGGG	–	–	1.11 ± 1
CATCCC	2.17 ± 1.8	2.06 ± 1.1	1.96 ± 0.22
GGCGGC	–	–	0.914 ± 0.47
TACTTC	4.11 ± 1.8	4.99 ± 1.3	6.85 ± 2.9
GCCAGA	2.6 ± 2	2.26 ± 0.32	5.56 ± 1.6
GACAAT	3.33 ± 1.5	3.55 ± 1.1	5.83 ± 2.4
TGTCAA	3.03 ± 1.6	3.56 ± 0.18	5.75 ± 2.1
GTTACA	1.9 ± 0.82	2.16 ± 0.12	3.09 ± 1.2
CATTCA	2.03 ± 0.96	2.26 ± 0.27	2.76 ± 0.83
CAGGGC	–	0.734 ± 0.28	0.809 ± 0.4
CCTACG	–	–	1.4 ± 0.03
GTCTAA	4.58 ± 0.43	7.55 ± 1.7	10.1 ± 4.8
TTTTTA	3.12 ± 2.4	2.58 ± 0.21	3.44 ± 0.81
TACAAG	1.6 ± 0.23	2.38 ± 0.42	4.49 ± 1.9
GCCCAT	3.07 ± 2.2	3.36 ± 0.14	5.4 ± 1.5
GCCGTA	2.27 ± 0.21	2.93 ± 0.69	3.66 ± 1.4
GGTTAC	0.591 ± 0.54	1.09 ± 0.22	2.13 ± 0.98
CTCTAG	3.37 ± 2.2	3.41 ± 0.89	5.82 ± 2
AGCAGC	2.23 ± 0.55	2.28 ± 0.13	3.24 ± 0.54
AGTGTT	0.435 ± 0.024	–	1.34 ± 0.99

Sequence	relative kcat/Km [1]	relative kcat/Km [2]	relative kcat/Km [3]
ATCTTA	2.6 ± 0.64	3.89 ± 0.59	5.74 ± 2.1
ATCAAA	3.96 ± 1.9	5.34 ± 0.78	7.44 ± 3.2
CCACAC	1.98 ± 0.78	2.63 ± 0.9	3.97 ± 1.5
TCATCG	1.66 ± 1.1	0.943 ± 0.074	1.96 ± 0.15
CCGGTA	1.49 ± 0.78	1.25 ± 0.69	–
CCTAGA	3.14 ± 2.6	2.71 ± 0.26	3.57 ± 0.52
GTCTGA	3.86 ± 1.8	4.82 ± 1.2	6.97 ± 2.6
AATACC	1.49 ± 0.43	1.431 ± 0.0097	1.56 ± 0.25
AGTTAT	2.78 ± 0.19	4.36 ± 0.82	7 ± 3.2
CACGAC	3.62 ± 0.058	5.56 ± 2.7	7.35 ± 3
GCTATC	1.45 ± 0.98	0.842 ± 0.77	1.645 ± 0.013
GAATTA	1.25 ± 0.15	1.82 ± 0.37	2.25 ± 0.75
CTCGCG	2.22 ± 1.4	1.19 ± 1.2	3.19 ± 1
GTCCTC	3.46 ± 0.61	4.33 ± 0.75	6.46 ± 3
TTTAAT	3.19 ± 1.8	3.87 ± 0.24	5.8 ± 2.3
GACGAT	1.52 ± 0.65	2.06 ± 1.5	2.68 ± 1.1
GTCCTA	3.11 ± 1.4	3.47 ± 0.34	4.9 ± 1.2
TATTCC	2.05 ± 0.31	2.87 ± 0.33	3.57 ± 1.4
TTCTGT	–	–	2.43 ± 1.9
GACACG	–	1.39 ± 0.034	2.6 ± 0.37
TCCATG	–	1.42 ± 0.26	3.46 ± 0.3
CTACTC	2.13 ± 1.3	1.61 ± 0.43	2.14 ± 0.28
TGACAC	3.63 ± 1.5	4.21 ± 0.43	5.94 ± 2.2
CTCCAG	2.81 ± 1.9	2.34 ± 0.026	4.6 ± 1.3
ATCACA	2.67 ± 1	3.8 ± 0.55	5.18 ± 1.5

Sequence	relative kcat/Km [1]	relative kcat/Km [2]	relative kcat/Km [3]
TTGTAG	2.4 ± 1.1	1.92 ± 0.36	3.78 ± 0.77
GAGAAA	2.38 ± 1.1	3.13 ± 0.99	3.4 ± 0.98
TTCCCC	3.49 ± 1.7	4.17 ± 0.71	5.59 ± 1.9
CACCAG	2.64 ± 2.5	1.93 ± 0.07	3.58 ± 1.1
ACCGAC	2.3 ± 2.1	3.17 ± 0.29	4.58 ± 1
GACCAA	1.8 ± 0.3	3.47 ± 1.1	4.86 ± 1.5
CTTGGA	1.23 ± 1.1	1.2 ± 0.45	1.15 ± 0.8
CATTAA	3.66 ± 2.4	4.11 ± 0.12	5.92 ± 2
AACTAA	2.93 ± 0.16	4.29 ± 1.7	6.5 ± 3.1
ACCTGC	3.58 ± 3.5	3.61 ± 2.3	5.37 ± 2.5
TAACTC	1.62 ± 0.57	1.49 ± 0.16	2.26 ± 0.86
ATCAAT	3.19 ± 0.91	4.2 ± 0.86	6.65 ± 3.1
TTCAAT	4.1 ± 1.6	5.53 ± 0.71	9.07 ± 3.9
CTCCAC	4.55 ± 1.9	5.88 ± 1.5	7.81 ± 3.1
GCGAGA	1.04 ± 0.47	–	1.63 ± 0.017
TTTTAG	3.3 ± 2.5	2.5 ± 0.78	4.51 ± 1.2
CAAAGG	0.345 ± 0.3	–	–
GTCTTT	4.65 ± 1.2	5.87 ± 1.4	8.44 ± 3.8
AGCTGG	–	0.38 ± 0.056	0.572 ± 0.15
TACGAC	3.699 ± 0.0078	5.54 ± 1.6	7.61 ± 3.2
CCGCAG	–	–	1.14 ± 1.1
ACGAAA	1.79 ± 0.39	1.66 ± 0.37	2.72 ± 1.1
TGCATT	0.949 ± 0.79	1.93 ± 1.2	2.68 ± 1.7
AGTTCG	–	0.601 ± 0.24	1.95 ± 0.2
